# Test results published in paper PMC7862700, “An all-to-all approach to the identification of sequence-specific readers for epigenetic DNA modifications on cytosine”.
# Key:
# Assay in all cases: DAPPL (digital affinity profiling via proximity ligation, sequencing); 10 mM Tris-HCl pH 7.5, 50 mM NaCl, 1 mM DTT, 4% glycerol, room temperature, 30 min; GST-TFs on glutathione beads, 16-mer random dsDNA library, 0.1% formaldehyde crosslink after washing; high values mean tight binding
# Conditions in all cases: protein: recombinant; tags: N-terminal GST; dsDNA, one strand shown
# SPIC = target: T1, SPIC (Homo sapiens, UniProt Q8N5J4 1-248)
# T1 sequence: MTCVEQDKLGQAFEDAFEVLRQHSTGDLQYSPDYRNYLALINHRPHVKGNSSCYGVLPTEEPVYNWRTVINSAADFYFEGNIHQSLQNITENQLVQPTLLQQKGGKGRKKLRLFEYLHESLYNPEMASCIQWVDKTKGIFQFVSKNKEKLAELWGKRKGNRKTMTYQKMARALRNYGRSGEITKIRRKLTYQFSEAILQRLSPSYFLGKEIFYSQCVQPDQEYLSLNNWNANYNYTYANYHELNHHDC
# In short: (§1)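 Pools were built from human transcription factors expressed in yeast as GST fusions, captured on glutathione beads and DNA-barcoded, along with a tag-only sample. Incubation with 200 nmole of a 16-mer random double-stranded DNA library lasted 30 min at room temperature in Tris/NaCl/DTT/glycerol buffer, and was followed by washing, 0.1% formaldehyde crosslinking, proximity ligation, PCR amplification and Illumina NextSeq500 sequencing. Binding signal is the quotient of each hexamer's read frequency for a factor and its frequency for the tag-only sample.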
# GABPA = target: T2, GABPA (Homo sapiens, UniProt Q06546 1-454)
# T2 sequence: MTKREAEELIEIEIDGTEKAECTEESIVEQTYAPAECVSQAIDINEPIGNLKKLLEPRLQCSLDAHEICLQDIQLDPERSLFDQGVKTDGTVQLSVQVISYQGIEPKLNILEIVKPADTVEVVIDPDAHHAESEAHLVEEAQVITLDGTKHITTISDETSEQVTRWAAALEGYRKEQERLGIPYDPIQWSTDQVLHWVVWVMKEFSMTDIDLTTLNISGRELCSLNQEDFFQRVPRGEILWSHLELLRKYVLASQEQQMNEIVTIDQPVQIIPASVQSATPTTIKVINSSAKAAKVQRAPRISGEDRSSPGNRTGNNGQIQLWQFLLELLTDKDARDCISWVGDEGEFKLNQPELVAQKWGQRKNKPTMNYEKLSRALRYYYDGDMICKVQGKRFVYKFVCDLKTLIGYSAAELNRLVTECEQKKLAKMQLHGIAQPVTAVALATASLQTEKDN
# In short: as §1
# ELF1 = ELF1 (Homo sapiens, UniProt P32519 1-619)
# Sequence of ELF1 (P32519 whole entry): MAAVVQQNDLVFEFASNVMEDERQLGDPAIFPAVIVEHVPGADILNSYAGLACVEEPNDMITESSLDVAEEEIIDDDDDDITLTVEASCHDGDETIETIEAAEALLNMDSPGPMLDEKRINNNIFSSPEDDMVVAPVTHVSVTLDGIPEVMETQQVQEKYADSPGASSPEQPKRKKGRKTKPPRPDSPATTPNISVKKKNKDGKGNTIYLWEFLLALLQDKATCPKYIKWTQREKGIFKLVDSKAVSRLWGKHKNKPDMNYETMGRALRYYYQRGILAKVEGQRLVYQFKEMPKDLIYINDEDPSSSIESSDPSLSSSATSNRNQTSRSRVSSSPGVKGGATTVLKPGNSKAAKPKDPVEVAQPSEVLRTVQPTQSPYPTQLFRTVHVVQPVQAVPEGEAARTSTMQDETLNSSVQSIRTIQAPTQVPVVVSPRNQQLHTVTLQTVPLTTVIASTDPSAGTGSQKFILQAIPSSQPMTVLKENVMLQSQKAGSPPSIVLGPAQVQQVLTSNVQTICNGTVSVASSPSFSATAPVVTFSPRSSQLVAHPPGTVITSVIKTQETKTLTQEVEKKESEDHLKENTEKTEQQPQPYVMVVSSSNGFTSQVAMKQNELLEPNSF
# In short: as §1
# ELK3 = target: T3, ELK3 (Homo sapiens, UniProt P41970 1-407)
# T3 sequence: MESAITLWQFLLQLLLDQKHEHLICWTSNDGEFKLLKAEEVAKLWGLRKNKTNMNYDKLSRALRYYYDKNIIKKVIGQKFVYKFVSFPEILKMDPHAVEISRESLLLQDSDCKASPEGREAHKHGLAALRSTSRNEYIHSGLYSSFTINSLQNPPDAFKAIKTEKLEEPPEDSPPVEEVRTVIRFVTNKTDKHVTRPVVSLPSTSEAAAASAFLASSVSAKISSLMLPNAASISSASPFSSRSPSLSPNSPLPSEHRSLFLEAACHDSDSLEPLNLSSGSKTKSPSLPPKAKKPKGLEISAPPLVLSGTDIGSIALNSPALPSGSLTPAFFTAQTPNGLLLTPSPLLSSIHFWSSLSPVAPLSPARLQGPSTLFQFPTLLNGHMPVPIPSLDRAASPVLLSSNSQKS
# In short: as §1
# FEV = target: T4, FEV (Homo sapiens, UniProt Q99581 1-238)
# T4 sequence: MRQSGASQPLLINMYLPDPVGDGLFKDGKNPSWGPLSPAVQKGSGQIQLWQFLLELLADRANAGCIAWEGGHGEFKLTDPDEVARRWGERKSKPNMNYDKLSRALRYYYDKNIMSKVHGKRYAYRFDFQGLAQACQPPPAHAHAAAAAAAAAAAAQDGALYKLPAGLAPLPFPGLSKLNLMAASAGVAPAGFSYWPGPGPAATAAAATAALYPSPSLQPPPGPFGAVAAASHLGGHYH
# In short: as §1
# ELF4 = ELF4 (Homo sapiens, UniProt Q99607 1-663)
# Sequence of ELF4 (Q99607 whole entry): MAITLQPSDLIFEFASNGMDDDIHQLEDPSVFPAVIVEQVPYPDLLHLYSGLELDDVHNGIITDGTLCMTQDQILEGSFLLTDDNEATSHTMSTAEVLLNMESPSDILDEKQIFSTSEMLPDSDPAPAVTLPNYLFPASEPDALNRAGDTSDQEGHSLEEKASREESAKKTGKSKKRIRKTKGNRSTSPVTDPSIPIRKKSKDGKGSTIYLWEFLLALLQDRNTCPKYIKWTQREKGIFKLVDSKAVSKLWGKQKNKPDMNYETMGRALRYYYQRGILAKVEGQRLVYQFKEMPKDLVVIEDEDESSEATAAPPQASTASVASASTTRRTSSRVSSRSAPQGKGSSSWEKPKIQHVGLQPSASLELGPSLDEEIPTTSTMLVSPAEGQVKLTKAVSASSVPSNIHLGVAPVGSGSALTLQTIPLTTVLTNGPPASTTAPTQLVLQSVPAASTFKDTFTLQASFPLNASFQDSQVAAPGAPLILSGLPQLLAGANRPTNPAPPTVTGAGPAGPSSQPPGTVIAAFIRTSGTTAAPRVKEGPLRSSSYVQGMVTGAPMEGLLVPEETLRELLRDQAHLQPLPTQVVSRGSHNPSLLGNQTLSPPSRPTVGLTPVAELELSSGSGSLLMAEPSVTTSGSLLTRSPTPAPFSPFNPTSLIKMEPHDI
# In short: as §1
# ELK4 = target: T5, ELK4 (Homo sapiens, UniProt P28324-2 1-405)
# T5 sequence: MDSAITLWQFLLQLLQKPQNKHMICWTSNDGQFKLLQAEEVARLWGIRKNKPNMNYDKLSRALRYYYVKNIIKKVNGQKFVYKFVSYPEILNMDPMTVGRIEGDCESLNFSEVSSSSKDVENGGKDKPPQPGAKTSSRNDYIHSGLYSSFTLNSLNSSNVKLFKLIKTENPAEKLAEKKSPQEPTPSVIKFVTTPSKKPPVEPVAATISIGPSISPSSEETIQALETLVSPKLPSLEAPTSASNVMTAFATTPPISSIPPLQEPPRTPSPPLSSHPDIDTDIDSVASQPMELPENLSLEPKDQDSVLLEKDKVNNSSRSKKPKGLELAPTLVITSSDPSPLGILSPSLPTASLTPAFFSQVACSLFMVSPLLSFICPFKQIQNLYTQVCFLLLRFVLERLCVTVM
# In short: as §1
# ETV1 = ETV1 (Homo sapiens, UniProt P50549 1-477)
# Sequence of ETV1 (P50549 whole entry): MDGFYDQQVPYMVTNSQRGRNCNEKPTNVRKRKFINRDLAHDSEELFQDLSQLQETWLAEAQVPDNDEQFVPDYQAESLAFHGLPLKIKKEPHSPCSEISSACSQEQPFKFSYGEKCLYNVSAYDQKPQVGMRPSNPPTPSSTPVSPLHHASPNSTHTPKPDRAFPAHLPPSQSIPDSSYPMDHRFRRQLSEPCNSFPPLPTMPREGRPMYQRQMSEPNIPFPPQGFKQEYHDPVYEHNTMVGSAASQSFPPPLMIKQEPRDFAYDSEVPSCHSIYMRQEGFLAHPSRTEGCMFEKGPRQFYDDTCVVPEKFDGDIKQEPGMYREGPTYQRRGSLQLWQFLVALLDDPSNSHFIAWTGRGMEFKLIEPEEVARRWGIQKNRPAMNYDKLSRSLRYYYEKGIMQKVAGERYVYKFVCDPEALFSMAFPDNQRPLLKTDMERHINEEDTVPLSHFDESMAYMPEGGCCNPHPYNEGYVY
# In short: as §1
# ETV3L = target: T6, ETV3L (Homo sapiens, UniProt Q6ZN32 1-361)
# T6 sequence: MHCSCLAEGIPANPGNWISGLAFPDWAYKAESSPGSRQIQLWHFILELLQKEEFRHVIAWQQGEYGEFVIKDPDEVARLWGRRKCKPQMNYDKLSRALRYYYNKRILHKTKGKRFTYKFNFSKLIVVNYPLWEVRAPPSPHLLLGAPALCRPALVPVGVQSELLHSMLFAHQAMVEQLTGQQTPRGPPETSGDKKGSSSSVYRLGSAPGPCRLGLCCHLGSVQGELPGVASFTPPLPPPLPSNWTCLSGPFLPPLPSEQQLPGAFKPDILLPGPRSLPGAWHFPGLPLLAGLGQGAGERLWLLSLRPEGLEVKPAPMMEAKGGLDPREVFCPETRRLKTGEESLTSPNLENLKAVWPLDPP
# In short: as §1
# SPDEF = target: T7, SPDEF (Homo sapiens, UniProt O95238 1-335)
# T7 sequence: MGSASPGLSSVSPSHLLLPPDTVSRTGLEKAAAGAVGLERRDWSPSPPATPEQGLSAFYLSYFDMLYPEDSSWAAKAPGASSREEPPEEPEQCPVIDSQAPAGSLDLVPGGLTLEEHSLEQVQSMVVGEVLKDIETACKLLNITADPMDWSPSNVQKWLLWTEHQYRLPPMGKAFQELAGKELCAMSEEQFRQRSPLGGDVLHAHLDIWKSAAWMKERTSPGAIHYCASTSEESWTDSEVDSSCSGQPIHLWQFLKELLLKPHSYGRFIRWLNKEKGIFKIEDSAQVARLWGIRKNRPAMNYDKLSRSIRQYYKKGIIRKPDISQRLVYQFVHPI
# In short: as §1
# ELF5 = target: T8, ELF5 (Homo sapiens, UniProt Q9UKW6-2 1-255)
# T8 sequence: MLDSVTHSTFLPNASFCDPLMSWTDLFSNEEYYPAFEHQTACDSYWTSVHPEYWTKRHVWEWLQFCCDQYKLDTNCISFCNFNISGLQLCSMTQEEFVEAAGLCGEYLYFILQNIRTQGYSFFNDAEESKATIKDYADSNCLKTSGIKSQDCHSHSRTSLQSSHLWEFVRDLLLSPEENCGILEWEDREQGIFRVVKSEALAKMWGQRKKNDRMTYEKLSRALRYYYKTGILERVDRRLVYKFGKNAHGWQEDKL
# In short: as §1
# ETV3 = target: T9, ETV3 (Homo sapiens, UniProt P41162-2 1-143)
# T9 sequence: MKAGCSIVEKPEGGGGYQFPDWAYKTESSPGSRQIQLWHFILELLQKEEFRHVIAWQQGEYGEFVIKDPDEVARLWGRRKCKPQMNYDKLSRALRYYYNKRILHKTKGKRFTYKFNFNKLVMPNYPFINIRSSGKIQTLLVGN
# In short: as §1
Sequence,binding signal (SPIC),binding signal (GABPA),binding signal (ELF1),binding signal (ELK3),binding signal (FEV),binding signal (ELF4),binding signal (ELK4),binding signal (ETV1),binding signal (ETV3L),binding signal (SPDEF),binding signal (ELF5),binding signal (ETV3)
GGTCCA,"1.02 fold enrichment (6-mer frequency, TF over GST control)",,,,,,,,,,,
CGCCAC,"1.02 fold enrichment (6-mer frequency, TF over GST control)","1.04 fold enrichment (6-mer frequency, TF over GST control)","1.08 fold enrichment (6-mer frequency, TF over GST control)","1.04 fold enrichment (6-mer frequency, TF over GST control)","1.11 fold enrichment (6-mer frequency, TF over GST control)","1.03 fold enrichment (6-mer frequency, TF over GST control)","1.07 fold enrichment (6-mer frequency, TF over GST control)","1.06 fold enrichment (6-mer frequency, TF over GST control)","1.03 fold enrichment (6-mer frequency, TF over GST control)","1.05 fold enrichment (6-mer frequency, TF over GST control)","1.05 fold enrichment (6-mer frequency, TF over GST control)","1.02 fold enrichment (6-mer frequency, TF over GST control)"
